From PubChem BioAssay (NCATS)
Where “and” joins values, the source holds several entries; their conditions need not be identical. Equal values may be shown once. Results filed as inconclusive are left out. Calls of active or inactive are those of the source. Unless noted, the call rests on the fitted dose curve; in most records, active means well fitted curve in the direction sought with a large enough effect; inconclusive means small, poorly fitted or top-dose-only effect, or another doubt; inactive means no such curve, though single readings can be large; an effect the other way counts as inactive or inconclusive.

Experiments:
[1] = qHTS Screen of the MIPE 4.0 Collection Against Ewings Sarcoma (TC32) (AID 1259256); further: nearly all actives have a fitted effect of over 45% in size; further: potency means the concentration at half of the fitted maximal effect
Method in brief: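 Compound titrations go onto adherent log-phase cells 4 h after seeding, incubate 48 h at 37C, then CellTiter-Glo luminescence reports viability relative to DMSO and cell-free controls.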

[2] = qHTS assay to identify small molecule inhibitors of chordoma cells - UCH-2 (AID 1259356); further: series mostly up to about 46 µM
[3] = P-glycoprotein substrates identified in KB-8-5-11 adenocarcinoma cell line, qHTS therapeutic library screen (AID 1346987); further: nearly all actives have a fitted effect of over 65% in size; further: potency means the concentration at half of the fitted maximal effect
Method in brief: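 In this qHTS, P-gp-rich KB-8-5-11 cells received library compounds across a concentration range. Viability was quantified by luminescence after 72 h at 37 degree C.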

[4] = Natriuretic polypeptide receptor (hNpr1) antagonism - Pilot counterscreen GloSensor control cell line (AID 1347045; calls by dose curve; further: series mostly up to about 38 µM)
Method in brief: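 HEK293 cGMP-sensor cells; 2% GloSensor reagent 2 h RT; LOPAC compounds in 1:5 titrations 30-50 min; 50 uM SNP 20 min; luminescence pre-read and post-read.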

[5] = molecular target: Atrial natriuretic peptide receptor 2 (Homo sapiens) (UniProt P20594); test: Natriuretic polypeptide receptor (hNpr2) antagonism - Pilot subtype selectivity assay (AID 1347050; calls by dose curve)
Sequence of Atrial natriuretic peptide receptor 2 (Homo sapiens) (P20594 whole entry, looked up): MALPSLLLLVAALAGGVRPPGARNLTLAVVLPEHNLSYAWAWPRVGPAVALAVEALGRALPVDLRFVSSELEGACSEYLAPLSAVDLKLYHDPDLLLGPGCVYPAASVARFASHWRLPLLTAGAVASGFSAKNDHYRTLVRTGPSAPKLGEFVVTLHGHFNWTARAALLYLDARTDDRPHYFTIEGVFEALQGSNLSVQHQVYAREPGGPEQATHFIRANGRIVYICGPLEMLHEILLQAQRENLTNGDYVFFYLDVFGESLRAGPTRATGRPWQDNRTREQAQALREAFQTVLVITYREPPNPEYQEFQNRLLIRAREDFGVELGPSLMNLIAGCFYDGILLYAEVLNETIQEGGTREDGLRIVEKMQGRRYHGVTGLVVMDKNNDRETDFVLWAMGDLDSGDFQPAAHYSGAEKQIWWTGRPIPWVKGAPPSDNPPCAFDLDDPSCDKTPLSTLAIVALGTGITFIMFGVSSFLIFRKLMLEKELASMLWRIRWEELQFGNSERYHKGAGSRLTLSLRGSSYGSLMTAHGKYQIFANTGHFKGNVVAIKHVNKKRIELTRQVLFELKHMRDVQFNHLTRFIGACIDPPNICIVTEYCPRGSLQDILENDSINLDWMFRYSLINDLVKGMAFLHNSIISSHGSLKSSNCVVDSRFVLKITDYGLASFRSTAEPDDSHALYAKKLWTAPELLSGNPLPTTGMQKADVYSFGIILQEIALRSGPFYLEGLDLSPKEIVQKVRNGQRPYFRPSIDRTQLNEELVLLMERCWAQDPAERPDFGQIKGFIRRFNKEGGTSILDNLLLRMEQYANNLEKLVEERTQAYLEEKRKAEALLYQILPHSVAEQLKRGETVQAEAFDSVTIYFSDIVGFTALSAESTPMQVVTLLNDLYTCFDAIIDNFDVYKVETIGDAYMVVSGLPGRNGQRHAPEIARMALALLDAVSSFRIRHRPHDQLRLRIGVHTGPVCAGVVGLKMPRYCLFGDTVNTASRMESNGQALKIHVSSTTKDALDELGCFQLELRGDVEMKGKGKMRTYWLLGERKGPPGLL
Method in brief: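 Read-out: GloSensor luminescence (CCD imager), baseline vs post-stimulation. HEK293 cells expressing hNpr2; compounds pre-incubated 30-50 min at ambient temperature; hNppC 1 nM final, 20 min.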

[6] = NS1 protein of Zika virus - qHTS assay to identify small molecule inhibitors in human HEK 293 cells (AID 1347053); further: series mostly up to about 46 µM; nearly all actives have a fitted effect of over 55% in size
Method in brief: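 Readout was TR-FRET using paired anti-NS1 antibodies after 24 h infection of HEK 293 cells with ZIKV MR766 (MOI = 0.5). Compound preceded virus by 1 h; reduced signal reflects lower NS1 expression.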

[7] = molecular target: T1, Tyrosine-protein phosphatase non-receptor type substrate 1 (Homo sapiens) + Leukocyte surface antigen CD47 (Homo sapiens) (UniProt P78324+Q08722); test: CD47-SIRPalpha protein protein interaction - HTRF assay qHTS validation (AID 1347058; active means well fitted curve in the direction sought with a large enough effect in the signal ratio, not every such curve was filed as active; the % refers to the signal ratio; further: series mostly up to about 38 µM)
T1 sequence (P78324 whole entry, looked up, the tested form may be a part): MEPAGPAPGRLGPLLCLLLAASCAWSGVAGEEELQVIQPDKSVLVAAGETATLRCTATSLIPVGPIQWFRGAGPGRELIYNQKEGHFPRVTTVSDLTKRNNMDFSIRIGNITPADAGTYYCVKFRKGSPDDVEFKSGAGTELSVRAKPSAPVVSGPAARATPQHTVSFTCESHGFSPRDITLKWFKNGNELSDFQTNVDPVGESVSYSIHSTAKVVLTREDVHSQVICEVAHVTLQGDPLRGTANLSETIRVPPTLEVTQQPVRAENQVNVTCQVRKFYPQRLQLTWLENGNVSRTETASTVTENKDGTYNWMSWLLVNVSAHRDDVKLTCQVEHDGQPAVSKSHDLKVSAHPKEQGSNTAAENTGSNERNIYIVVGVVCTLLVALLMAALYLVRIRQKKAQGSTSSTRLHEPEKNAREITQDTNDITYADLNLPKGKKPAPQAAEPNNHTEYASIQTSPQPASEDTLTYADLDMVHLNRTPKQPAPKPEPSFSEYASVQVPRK
T1 sequence (Q08722 whole entry, looked up, the tested form may be a part): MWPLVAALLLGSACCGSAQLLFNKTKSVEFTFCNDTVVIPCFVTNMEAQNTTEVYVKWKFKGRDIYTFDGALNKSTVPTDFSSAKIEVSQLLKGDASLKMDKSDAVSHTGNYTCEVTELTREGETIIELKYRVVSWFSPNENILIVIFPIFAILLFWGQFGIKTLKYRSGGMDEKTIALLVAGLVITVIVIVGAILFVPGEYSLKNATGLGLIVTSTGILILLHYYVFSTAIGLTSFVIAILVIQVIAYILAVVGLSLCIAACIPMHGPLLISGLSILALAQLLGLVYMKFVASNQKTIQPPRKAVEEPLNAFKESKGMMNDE
Method in brief: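 Soluble extracellular domains (6His-CD47, Avi-tag-biotinylated SIRPalpha) in PBS pH 7.4 with 0.05% IGEPAL CA-630. Compounds were preincubated 30 min at RT with CD47 and anti-His-Eu, then SIRPalpha and SAV-XL665 were added. TR-FRET 665/615 ratio.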

[8] = molecular target: T1, Tyrosine-protein phosphatase non-receptor type substrate 1 (Homo sapiens) + Leukocyte surface antigen CD47 (Homo sapiens); test: CD47-SIRPalpha protein protein interaction - Alpha assay qHTS validation (AID 1347059);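 further: bead proximity luminescence from CD47 binding SIRPalpha after compound preincubation with SIRPalpha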
Method in brief: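 In PBS (pH 7.4) with 0.05% IGEPAL CA-630, compound is preincubated with biotin-Avi-SIRPalpha ectodomain before His-CD47 ectodomain and affinity beads are added. Light-protected room-temperature incubations; AlphaScreen readout.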

[9] = qHTS of pediatric cancer cell lines to identify multiple opportunities for drug repurposing: Primary screen for TC32 cells (AID 1347089); further: nearly all actives have a fitted effect of over 60% in size; further: potency means the concentration at half of the fitted maximal effect
Method in brief: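 In the primary qHTS, MIPE compounds were tested at 11 concentrations (0.78 nM to 46 µM) and NPC compounds at 8 (0.59 nM to 46 µM) on TC32 cells for 48 h. CellTiter-Glo luminescence gave viability.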

[10] = qHTS of pediatric cancer cell lines to identify multiple opportunities for drug repurposing: Primary screen for DAOY cells (AID 1347090); further: nearly all actives have a fitted effect of over 55% in size; further: potency means the concentration at half of the fitted maximal effect
Method in brief: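 Eight- or eleven-point concentration series, 48 h treatment at 37 degrees C in growth media; readout CellTiter-Glo luminescence. Potency and efficacy were taken from the concentration-response curves.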

[11] = Identifying Small Molecule Inhibitors of Pancreatic Cancer Stem Cells (SN12C, Adherent) (AID 1259358);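 further: cell survival measured after 48 h of compound exposure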; further: potency means the concentration at half of the fitted maximal effect
Method in brief: (§1)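 Viability is scored by CellTiter-Glo luminescence 48 h after dosing, expressed as percent activity against vehicle and no-cell references. Spheroid formats rely on cells cultured 14 days in stem cell media beforehand.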

[12] = Identifying Small Molecule Inhibitors of Pancreatic Cancer Stem Cells (SN12C, Spheroid) (AID 1259360); conditions: Potency: SN12C spheroid viability; further: potency means the concentration at half of the fitted maximal effect
Method in brief: (§2)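 Adherent (2D) versus sphere (3D) formats; spheres generated 14 d in SCM beforehand. Compound transferred by pin tool after 4 h, 48 h incubation, CellTiter-Glo endpoint.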

[13] = Identifying Small Molecule Inhibitors of Pancreatic Cancer Stem Cells (A278, Adherent) (AID 1259361);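 further: viability read after 48 h compound exposure; nearly all actives have a fitted effect of over 35% in size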
Method in brief: as §1

[14] = Identifying Small Molecule Inhibitors of Pancreatic Cancer Stem Cells (Panc1, Adherent) (AID 1259362); conditions: Potency: viability;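 further: compound exposure lasted 48 h before the viability read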
Method in brief: as §2

[15] = P-glycoprotein substrates identified in KB-3-1 adenocarcinoma cell line, qHTS therapeutic library screen (AID 1346986); further: nearly all actives have a fitted effect of over 60% in size;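 further: potency means the concentration at half of the fitted maximal effect; potency is for cytotoxicity meaning loss of cell viability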
Method in brief: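 Using luminescence to quantify ATP, parental and P-gp-overexpressing KB cells were compared after 72 h compound titration. KB-8-5-11 was also run with the P-gp inhibitor tariquidar.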

[16] = Identifying Small Molecule Inhibitors of Pancreatic Cancer Stem Cells (Panc1, Spheroid) (AID 1259359);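 further: potency means the concentration at half of the fitted maximal effect; compound exposure lasted 48 h before reading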
Method in brief: as §1

[17] = molecular target: T1, Tyrosine-protein phosphatase non-receptor type substrate 1 (Homo sapiens) + Leukocyte surface antigen CD47 (Homo sapiens); test: CD47-SIRPalpha protein protein interaction - LANCE assay qHTS validation (AID 1347057; active means well fitted curve in the direction sought with a large enough effect in the signal ratio, with a control signal flat, not every such curve was filed as active; the % refers to the signal ratio; further: series mostly up to about 38 µM)
Method in brief: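 Inhibition of soluble CD47/SIRPalpha ectodomain association by titrated compounds, measured as 665/615 nm time-resolved FRET ratio after sequential 30 min room-temperature incubations.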

[18] = molecular target: Atrial natriuretic peptide receptor 1 (Homo sapiens) (UniProt P16066); test: Natriuretic polypeptide receptor (hNpr1) antagonism - Pilot screen (AID 1347049; calls by dose curve;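 further: HEK293 cells with hNpr1 and GloSensor cGMP luciferase stimulated by 0.1 nM hNppA; agonist-evoked cGMP luminescence read 20 min after hNppA addition; series mostly up to about 58 µM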)
Sequence of Atrial natriuretic peptide receptor 1 (Homo sapiens) (P16066 whole entry, looked up): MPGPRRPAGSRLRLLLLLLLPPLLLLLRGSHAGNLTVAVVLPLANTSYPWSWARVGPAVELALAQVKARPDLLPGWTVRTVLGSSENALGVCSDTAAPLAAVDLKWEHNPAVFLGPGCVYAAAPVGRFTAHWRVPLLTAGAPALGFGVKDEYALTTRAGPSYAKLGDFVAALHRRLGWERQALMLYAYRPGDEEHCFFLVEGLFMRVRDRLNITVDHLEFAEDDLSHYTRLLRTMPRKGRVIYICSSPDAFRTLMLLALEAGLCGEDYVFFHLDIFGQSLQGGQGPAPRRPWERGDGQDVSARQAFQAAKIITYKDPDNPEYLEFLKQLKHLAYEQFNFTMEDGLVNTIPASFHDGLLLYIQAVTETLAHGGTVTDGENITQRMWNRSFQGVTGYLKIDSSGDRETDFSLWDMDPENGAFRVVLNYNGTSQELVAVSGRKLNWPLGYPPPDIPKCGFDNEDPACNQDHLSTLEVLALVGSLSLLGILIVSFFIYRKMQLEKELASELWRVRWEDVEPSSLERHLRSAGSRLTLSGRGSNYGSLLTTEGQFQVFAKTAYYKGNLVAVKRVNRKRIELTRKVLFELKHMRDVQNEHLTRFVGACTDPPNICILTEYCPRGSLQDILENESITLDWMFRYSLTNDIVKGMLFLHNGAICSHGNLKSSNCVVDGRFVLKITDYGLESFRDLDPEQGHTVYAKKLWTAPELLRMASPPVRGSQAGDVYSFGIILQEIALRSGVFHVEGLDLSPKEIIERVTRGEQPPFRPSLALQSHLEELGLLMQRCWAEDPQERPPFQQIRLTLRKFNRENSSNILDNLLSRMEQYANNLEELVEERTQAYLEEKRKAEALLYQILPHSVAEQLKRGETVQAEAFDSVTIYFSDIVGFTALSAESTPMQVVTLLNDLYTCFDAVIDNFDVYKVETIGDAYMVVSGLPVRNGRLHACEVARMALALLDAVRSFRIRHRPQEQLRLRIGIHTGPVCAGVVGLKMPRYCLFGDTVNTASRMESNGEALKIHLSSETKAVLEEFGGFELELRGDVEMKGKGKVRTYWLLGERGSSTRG
Method in brief: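 Cells expressing receptor plus cGMP biosensor are seeded and incubated overnight at 37C, then loaded with GloSensor reagent (2% final) at room temperature for 2 h. Library compounds go on for 30 min. A pre-read precedes agonist (hNppA, 0.1 nM final) and a 20-min readout.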

[19] = molecular target: Parathyroid hormone/parathyroid hormone-related peptide receptor (Homo sapiens) (UniProt Q03431); test: qHTS for PTHR1 Agonists: Optimization Screen against the NCGC LOPAC library (AID 1347079);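 further: GloSensor cAMP luminescence in HEK-293 GP2 cells expressing human PTHR1 with IBMX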
Sequence of Parathyroid hormone/parathyroid hormone-related peptide receptor (Homo sapiens) (Q03431 whole entry, looked up): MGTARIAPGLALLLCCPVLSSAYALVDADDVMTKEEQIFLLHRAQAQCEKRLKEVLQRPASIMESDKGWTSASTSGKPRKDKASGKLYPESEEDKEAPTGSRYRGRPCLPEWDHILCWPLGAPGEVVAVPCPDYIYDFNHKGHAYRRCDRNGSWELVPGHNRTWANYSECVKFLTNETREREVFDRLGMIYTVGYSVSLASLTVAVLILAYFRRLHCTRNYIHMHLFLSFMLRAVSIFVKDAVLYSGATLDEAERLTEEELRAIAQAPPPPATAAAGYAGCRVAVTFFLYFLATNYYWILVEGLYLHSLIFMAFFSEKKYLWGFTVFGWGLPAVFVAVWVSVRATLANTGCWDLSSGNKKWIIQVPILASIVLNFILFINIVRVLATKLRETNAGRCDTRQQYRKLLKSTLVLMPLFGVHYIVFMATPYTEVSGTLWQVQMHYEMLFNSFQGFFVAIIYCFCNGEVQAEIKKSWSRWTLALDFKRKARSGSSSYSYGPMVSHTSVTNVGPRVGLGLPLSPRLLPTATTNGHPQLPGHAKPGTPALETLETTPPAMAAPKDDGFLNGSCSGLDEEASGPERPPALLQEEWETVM
Method in brief: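 Signal increase flags agonism. GP2 cells, derived from HEK-293, express human PTHR1 and a GloSensor cAMP construct.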

CC(C)(C)NCC(O)c1ccc(O)c(CO)c1 (stereo not drawn)
inactive: Potency [1] | outcome [2] | Potency [3] | outcome [4] | Potency [5] | Potency [6] | outcome [7] | outcome [8] | Potency [9] | Potency [10]

c1ccc([C@H]2CN3CCSC3=N2)cc1
inactive: Potency [1] | outcome [2] | outcome [4] | Potency [5] | Potency [6] | outcome [7] | outcome [8] | Potency [9] | Potency [10]

Fc1ccc(Cl)cc1-c1nc(Nc2ccncc2)c2nccnc2n1
active: Potency [1] 1.32 µM
inactive: Potency [11] | Potency [12] | IC50 (viability decrease) [13] | Potency [14] | Potency [15] | Potency [3] | Potency [6] | Potency [9] | Potency [10]

Cc1csc(NC(=O)c2sc3nc4c(c(C(F)(F)F)c3c2N)CCC4)n1
inactive: Potency [11] | Potency [12] | IC50 (viability decrease) [13] | Potency [14] | Potency [6] | Potency [9]
active: Potency [1] 6.62 µM | Potency [10] 23.5 µM

Cc1cccc(-c2[nH]c(C(C)(C)C)nc2-c2ccc3nccnc3c2)n1
active: Potency [1] 20.9 µM | Potency [16] 8.33 µM | Potency [15] 3.26 µM | Potency [3] 8.2 µM | Potency [9] 13.1 µM
inactive: Potency [11] | Potency [12] | Potency [14] | outcome [4] | Potency [5] | Potency [6] | outcome [17] | outcome [8]

Oc1ccc(C2CNCCc3c2cc(O)c(O)c3Cl)cc1 (stereo not drawn)
inactive: Potency [1] | outcome [2] | outcome [4] | outcome [18] | Potency [5] | Potency [6] | outcome [7] | outcome [8] | outcome [19] | Potency [9] | Potency [10]

CCc1cc(Nc2nccc(-c3c(-c4ccc(OC)c(C(=O)Nc5c(F)cccc5F)c4)nc4ccccn34)n2)c(OC)cc1N1CCC(N2CCN(S(C)(=O)=O)CC2)CC1
inactive: Potency [11] | Potency [12] | IC50 (viability decrease) [13] | Potency [14] | Potency [3] | Potency [9]
active: Potency [1] 16.6 µM

NCCCC(N)(C(=O)O)C(F)F (stereo not drawn)
inactive: Potency [1] | outcome [2] | outcome [4] | outcome [18] | Potency [5] | Potency [6] | outcome [7] | outcome [8] | outcome [19] | Potency [9] | Potency [10]

Cc1[nH]c(=O)c(C#N)cc1-c1ccncc1
inactive: Potency [1] | outcome [2] | Potency [3] | Potency [5] | Potency [6] | outcome [8] | Potency [10]

Nc1nc2c(ncn2COCCO)c(=O)[nH]1
inactive: Potency [1] | outcome [2] | outcome [4] | Potency [5] | outcome [7] | outcome [8] | outcome [19] | Potency [9] | Potency [10]

CCn1cc(C(=O)O)c(=O)c2cc(F)c(N3CCNC(C)C3)c(F)c21 (stereo not drawn)
inactive: Potency [1] | outcome [2] | outcome [4] | Potency [5] | outcome [17] | outcome [7] | outcome [8] | Potency [9] | Potency [10]

NNCCc1ccccc1
inactive: outcome [2] | Potency [3] | Potency [5] | outcome [8] | Potency [9] | Potency [10]
active: Potency [1] 11.8 µM

O=NN(CCCl)C(=O)NCCCl
inactive: Potency [1] | outcome [2] | outcome [4] | Potency [5] | Potency [6] | outcome [7] | outcome [8] | Potency [9] | Potency [10]

CCN(c1ccccc1)c1cc(NC)[n+](C)c(C)n1
inactive: Potency [11] | Potency [12] | IC50 (viability decrease) [13] | Potency [14] | Potency [3] | Potency [6] | Potency [9] | Potency [10]
active: Potency [1] 16.6 µM

CC1(C)SCCN(S(=O)(=O)c2ccc(OCC#CCO)cc2)[C@@H]1C(=O)NO
inactive: Potency [1] | Potency [11] | Potency [12] | IC50 (viability decrease) [13] | Potency [15] | Potency [3] | Potency [6] | Potency [9] | Potency [10]

Cn1cnc([N+](=O)[O-])c1Sc1ncnc2nc[nH]c12
inactive: outcome [2] | outcome [4] | Potency [5] | Potency [6] | outcome [8]
active: Potency [1] 3.32 µM | Potency [3] 4.61 µM and 2 µM and 833 nM | Potency [9] 10.8 µM and 10.5 µM and 16.5 µM | Potency [10] 1.91 µM and 6.68 µM and 5.9 µM

CC(=O)Oc1ccccc1C(=O)O
active: Potency [1] 11.8 µM
inactive: outcome [2] | outcome [4] | Potency [5] | Potency [6] | outcome [7] | outcome [8] | Potency [9]

CC(C)(Sc1ccc(CCN(CCCCC2CCCCC2)C(=O)NC2CCCCC2)cc1)C(=O)O
active: Potency [1] 18.7 µM
inactive: Potency [11] | Potency [12] | IC50 (viability decrease) [13] | Potency [15] | Potency [3] | Potency [5] | Potency [6] | outcome [7] | outcome [8] | outcome [19] | Potency [9]

COc1ccc(-c2ccc3c(N4CCOCC4)nc(N4C[C@@H](C)O[C@@H](C)C4)nc3n2)cc1CO
active: Potency [1] 0.59 µM | Potency [11] 0.235 µM | Potency [16] 1.05 µM | Potency [12] 0.372 µM | Potency [3] 0.296 µM

NC[C@H](O)c1ccc(O)c(O)c1
inactive: Potency [1] | outcome [2] | outcome [4] | Potency [5] | Potency [6] | outcome [8] | Potency [9] | Potency [10]

Nc1cccc(S(=O)(=O)N2CCCN(S(=O)(=O)c3ccc4c(c3)OCCO4)CC2)c1
active: Potency [16] 5.26 µM
inactive: Potency [1] | Potency [11] | Potency [12] | IC50 (viability decrease) [13] | Potency [14] | Potency [9] | Potency [10]
